Data as given in PubChem BioAssay (Tox21).
Inconclusive results are not listed. Values without a mark were called inactive. Calls of active or inactive are those of the source. The call rests on the fitted dose curve; in most records, active means well fitted cell-killing curve with a large enough effect in the repeat runs; inconclusive means weak or mixed curves, or effect the other way; inactive means flat fitted curve, though single readings scatter.

Assay: qHTS assay to identify small molecule antagonists of the constitutive androstane receptor (CAR) signaling pathway - cell viability counter screen (AID 1224837); further: nearly all actives have a fitted effect of over 45% in size
Conditions: HepG2-CYP2B6-hCAR viability, CellTiter-Fluor, 23 h, co-treated with 50 nM CITCO; series mostly up to 92.4 µM; activity change, negative = cytotoxicity: at the top concentration
From the text: National Center for Advancing Translational Sciences [NCATS]
NIH Chemical Genomics Center [NCGC]
U.S. Environmental Protection Agency [EPA]
National Institutes of Environmental Health Sciences [NIEHS]
National Toxicology Program [NTP]
U.S. Food and Drug Administration [FDA]
The constitutive androstane receptor (CAR) is a nuclear receptor which regulates multiple drug metabolizing enzymes (DMEs) and transporters. Activating CAR will generally increase the transcription and subsequent translation of CYP2B6 and CYP3A4. These two DMEs represent about 50% of the drug metabolizing potential in the body. When CAR is deactivated, the metabolizing potential in the body will decrease, subsequently increasing the toxicity in the body or lowering the therapeutic potential of a pro-drug. Recently, there have also been studies performed indicating CARs role in energy metabolism and cancer therapy. Therefore, inhibiting CARs activity could have a potential effect on diabetes and cancer. Identifying environmental toxins and compounds which modulate CAR, through the use of the Tox21 10K compound collection, will be an important step in determining the toxicity and potential therapeutic effects these factors will have on the human body. To differentiate true CAR antagonists from cytotoxic substances, the assay is multiplexed with a cell viability assay.
Tox21 Assay Protocol Summary:
A double-stable (hCAR and CYP2B6-2.2kb) transfected cell line, derived from human hepatoma (HepG2) cells, was utilized for the duration of the quantitative high-throughput screens. The HepG2-CYP2B6-hCAR cells were dispensed at 2500 cells/4 uL/well in 1536-well white solid bottom plates using a Multidrop Combi. After the assay plates were incubated at 37 C/5% CO2 for 4 hrs, 23 nL of compounds at 15 concentrations (from 5-48 columns) or positive control (from 1 to 4 columns) were transferred to the assay plates using a Pintool station. One uL of CITCO (final concentration = 50 nM) was added, using a Flying Reagent Dispenser, inside each well. After a 23 hr incubation period at 37 C/5% CO2, 1 uL of CellTiter-Fluor reagent was added into each well of the assay plates using a Flying Reagent Dispenser. The fluorescence intensity in the plates was then measured using a ViewLux plate reader.
On the % scale 0 is the no-effect control and ±100 the full control effect; potency means the concentration at half of the fitted maximal effect.

Compound	Potency	activity change, negative = cytotoxicity
CCN(Cc1cccc(S(=O)(=O)O)c1)c1ccc(C(=C2C=CC(=[N+](CC)Cc3cccc(S(=O)(=O)O)c3)C=C2)c2ccc(O)cc2S(=O)(=O)[O-])cc1	29.5 µM (active)	–
COc1ccc(-c2cc(=S)ss2)cc1	–	-10.5% [at 42.5 µM]
CCCCCc1ccco1	–	-1.71% [at 42.5 µM]
C=CCOC(=O)COCCC(C)C	–	-4.49%
Cc1ccc(S(=O)(=O)NC(=O)NC2CCCCC2)cc1	–	-1.92% [at 42.5 µM]
CCC(CO)(CO)[N+](=O)[O-]	–	-1.79%
CC(CO)(CO)C(=O)O	–	0.904%
CC(C)(C(=O)c1cccnc1)c1cccnc1	–	-5.59% [at 42.5 µM]
COc1ccc(CCN(C)CCCN2CCc3cc(OC)c(OC)cc3CC2=O)cc1OC	–	-6.15% [at 42.5 µM]
C1CCCCC1	–	2.87%
CC1=C2[C@@H]([C@H](C)CC[C@H]2/C=C(\C)C(=O)O)[C@H](O)C1	–	0.0893%
C[C@H](CS)C(=O)N1CCC[C@H]1C(=O)O	–	-3.78% [at 42.5 µM]
CCCCCCCC(=O)Oc1c(Br)cc(C#N)cc1Br	–	6.38%
C[C@@H]1C[C@H]2[C@@H]3CCC4=CC(=O)C=C[C@]4(C)[C@@]3(F)[C@@H](O)C[C@]2(C)[C@@]1(O)C(=O)COP(=O)(O)O	–	2.76%
CC(=O)OCCC(C)CC(C)(C)C (stereo not given)	–	4.06%
CC12CC3CC(C)(C1)CC(N)(C3)C2	–	-0.652% [at 42.5 µM]
COc1cc(NS(=O)(=O)c2ccc(N)cc2)nc(C)n1	–	3.69% [at 42.5 µM]
C=C(C)c1ccccc1	–	3.38%
c1ccc(CCCc2ccncc2)cc1	–	-11.6%
CC1=CC[C@@]23C[C@@H]1C(C)(C)[C@@H]2CC[C@H]3C	–	3.09%

Compound	Potency	activity change, negative = cytotoxicity
CC(O)Cn1cnc2c1c(=O)n(C)c(=O)n2C (stereo not given)	–	5.74% [at 42.5 µM]
CN=C(N)NC(=O)Nc1c(C)cccc1C	–	0.708% [at 42.5 µM]
O=c1[nH]c2cc(C(F)(F)F)c(N3CCOCC3)cc2n(CP(=O)(O)O)c1=O	–	2.26% [at 42.5 µM]
O=S(=O)(O)CO	–	-0.524%
O=C(O)CN1C(=O)c2cccc3cccc(c23)C1=O	–	6.12% [at 42.5 µM]
CCC(=O)OCc1ccc(OC)cc1	–	1.69%
COc1ccc(C(=O)NCc2ccc(OCCN(C)C)cc2)cc1OC	–	1.47% [at 42.5 µM]
CC(CCc1ccc(O)cc1)NCCc1ccc(O)c(O)c1 (stereo not given)	–	0.817% [at 42.5 µM]
O=[N+]([O-])c1ccc2ncccc2c1	–	-9.42%
CC(CN(CCN(CC(C)OCCO)CC(C)OCCO)CC(C)OCCO)OCCO (stereo not given)	–	0.536%
O=C(NS(=O)(=O)/C=C/c1ccccc1)c1ccc(F)cc1Cl	–	6.26%
CC(=O)NCCO	–	-0.971%
CCCCCCCCCCCCCCCCCC(=O)OCC(CC)CCCC (stereo not given)	–	13%
COc1ccc(-n2nc(C(F)F)cc2-c2ccc(S(C)=O)cc2)cc1 (stereo not given)	–	1.54%
O=C1NC(=O)c2cccc3cccc1c23	–	-5.01%
COc1cc(NC(C)CCCN)c2ncccc2c1 (stereo not given)	–	-7.33% [at 42.5 µM]
C[C@@H]1[C@H](O)[C@@H](C)/C=C/C=C\C=C\C=C\C=C\C=C\C=C\[C@H](O[C@@H]2O[C@H](C)[C@@H](O)[C@H](N)[C@@H]2O)C[C@@H]2O[C@](O)(C[C@@H](O)C[C@@H](O)[C@H](O)CC[C@@H](O)C[C@@H](O)CC(=O)O[C@H]1C)C[C@H](O)[C@H]2C(=O)O (stereo in doubt)	–	-18.3%
O=C(O)c1ccc(O)cc1O	–	6.89%
C=Cc1ccc(OC(C)=O)cc1	–	-0.823%
CC(C)OC(=O)c1ccccc1C(=O)OC(C)C	–	-1.04%
